± gives the standard deviation.

This passage reports NF-kB reporter, IRF reporter and viability score results from the supplement of paper PMC10646978.

Holding throughout (conditions): modulator concentration 10 µM
Assay [1] deals with RAW-Dual (murine macrophage reporter line). Kind of assay: NF-kB reporter (SEAP) activity fold change vs agonist alone; higher = enhanced NF-kB activity. In outline: (§1)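 Overnight stimulation with a PRR agonist followed pre-incubation for 1 hour at 37 °C with compound at 10 μM final. This was done in RAW-Dual murine macrophage reporter cells seeded at 50 000 per well in 384-well plates. NF-κB (SEAP, QUANTI-Blue absorbance at 620 nm) and IRF (Lucia luciferase, QUANTI-Luc luminescence) were read from the supernatant. Each reporter's fold change relative to the mean agonist-only control on the same plate was averaged over replicate plates.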

For assay [2] the test system is unchanged. Kind of assay: IRF reporter (Lucia luciferase) activity fold change vs agonist alone; higher = enhanced IRF activity. In outline:
as §1

Assay [3] shares this test system. Kind of assay: viability score (confluency relative to resting cells, overnight) (fraction); higher = more viable, active = viable (0.7 or more). The essentials: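 RAW-Dual macrophages in 384-well plates were incubated overnight with compound, final concentration 10 μM. Confluency images from IncuCyte were processed in IncuCyte software into two masks covering all imaged wells. The viability score is each well's confluency relative to resting cells, and a compound met the cutoff when both masks exceeded 70% of resting cells.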

The mark [4] stands for this setting: agonist: CpG ODN 1826 0.5 ug/mL.

Consider `O=C(NCCCOc1cccc2cccnc12)c1cnccn1`, for which the NF-kB reporter in assay [1] (setting [4]) is 1.03 ± 0.059; in assay [1] (agonist: LPS 0.1 ug/mL), 0.979 ± 0.094; in assay [1] (agonist: MPLA […]) it was 0.998 ± 0.035. Besides, the IRF reporter in assay [2] (agonist: 3'3'-cGAMP 10 ug/mL) was 0.95 ± 0.036; in assay [2] (agonist: LPS 0.1 ug/mL) it was 1.01 ± 0.052; in assay [2] (agonist: MPLA […]), 0.99 ± 0.1. Besides, in assay [3], the viability score is 1 (active).
Regarding `COc1ccc(-c2nc3cc(C4=NNC(=O)CC4C)ccc3[nH]2)cc1` (configuration not stated), the NF-kB reporter in assay [1] (setting [4]) was 2.4 ± 0.37; in assay [1] (agonist: LPS 0.1 ug/mL), 1.37 ± 0.23; in assay [1] (agonist: MPLA […]), 1.14 ± 0.073. Moreover, the values for the IRF reporter in assay [2] (agonist: 3'3'-cGAMP 10 ug/mL), in assay [2] (agonist: LPS 0.1 ug/mL) and in assay [2] (agonist: MPLA […]) were 0.164 ± 0.057, 1.07 ± 0.25 and 1.33 ± 0.12, respectively. For the same molecule, the viability score in assay [3] is 0.775 (active).
Regarding `CCCCn1c(CNC(=O)c2cccs2)nc2ccccc21`, the NF-kB reporter was 0.926 ± 0.077 in assay [1] (setting [4]), 0.98 ± 0.06 in assay [1] (agonist: LPS 0.1 ug/mL) and 1.03 ± 0.061 in assay [1] (agonist: MPLA […]). Further, the results for the IRF reporter in assay [2] (agonist: 3'3'-cGAMP 10 ug/mL), in assay [2] (agonist: LPS 0.1 ug/mL) and in assay [2] (agonist: MPLA […]) were 1.03 ± 0.06, 1.15 ± 0.093 and 0.921 ± 0.15, respectively. The viability score in assay [3] was 0.983 (active).
With `Cc1cc(C(=O)N2CCC(Oc3cccc4cccnc34)CC2)n(C)n1`, the NF-kB reporter in assay [1] (setting [4]) amounted to 0.994 ± 0.3; in assay [1] (agonist: LPS 0.1 ug/mL) it was 1.08 ± 0.054; in assay [1] (agonist: MPLA […]), 1.07 ± 0.081. The IRF reporter in assay [2] (agonist: 3'3'-cGAMP 10 ug/mL) stood at 0.942 ± 0.035; in assay [2] (agonist: LPS 0.1 ug/mL) it was 1.03 ± 0.11; in assay [2] (agonist: MPLA […]), 1.13 ± 0.18. For the same molecule, in assay [3], the viability score was 0.536 (inactive).
In the case of `CC(=O)N1CCN=C1SCc1cccc(C(F)(F)F)c1`, the NF-kB reporter in assay [1] (setting [4]) came out at 0.767 ± 0.06; in assay [1] (agonist: LPS 0.1 ug/mL), 0.698 ± 0.059; in assay [1] (agonist: MPLA […]), 0.896 ± 0.029. Further, the IRF reporter in assay [2] (agonist: 3'3'-cGAMP 10 ug/mL) is 0.572 ± 0.035; in assay [2] (agonist: LPS 0.1 ug/mL), 0.912 ± 0.068; in assay [2] (agonist: MPLA […]), 0.88 ± 0.08. For the same molecule, the viability score in assay [3] is 0.99 (active).
Consider `O=C(O[C@H]1C[C@H]2CC3C[C@@H](C1)N2CC3=O)c1c[nH]c2ccccc12`, for which the NF-kB reporter in assay [1] (setting [4]) was determined as 0.524 ± 0.055; in assay [1] (agonist: LPS 0.1 ug/mL) it was 0.598 ± 0.1; in assay [1] (agonist: MPLA […]), 0.693 ± 0.03. Besides, the IRF reporter was 0.92 ± 0.051 in assay [2] (agonist: 3'3'-cGAMP 10 ug/mL), 0.909 ± 0.03 in assay [2] (agonist: LPS 0.1 ug/mL) and 0.912 ± 0.084 in assay [2] (agonist: MPLA […]). The viability score in assay [3] is 0.998 (active).
Take `COc1ccc(N(CC(=O)NCCSCc2ccccc2)S(C)(=O)=O)cc1Cl`: the NF-kB reporter turned out to be 0.873 ± 0.15 in assay [1] (setting [4]), 1.06 ± 0.071 in assay [1] (agonist: LPS 0.1 ug/mL) and 0.893 ± 0.068 in assay [1] (agonist: MPLA […]). Further, the values for the IRF reporter in assay [2] (agonist: 3'3'-cGAMP 10 ug/mL), in assay [2] (agonist: LPS 0.1 ug/mL) and in assay [2] (agonist: MPLA […]) were 0.864 ± 0.12, 1.08 ± 0.1 and 0.85 ± 0.18, respectively. In addition, the viability score in assay [3] was 1.01 (active).
Take `CN1CCN(C(CC(=O)Nc2cccc(C(F)(F)F)c2)C(=O)O)CC1` (configuration not stated): the NF-kB reporter is 1.02 ± 0.051 in assay [1] (setting [4]), 1.09 ± 0.086 in assay [1] (agonist: LPS 0.1 ug/mL) and 0.859 ± 0.038 in assay [1] (agonist: MPLA […]). Moreover, the IRF reporter in assay [2] (agonist: 3'3'-cGAMP 10 ug/mL) was found to be 0.979 ± 0.049; in assay [2] (agonist: LPS 0.1 ug/mL), 1.16 ± 0.1; in assay [2] (agonist: MPLA […]), 1.17 ± 0.26. Also, in assay [3], the viability score was 0.999 (active).
`Nc1ccccc1S(N)(=O)=O` [Prestw-913]: the NF-kB reporter was determined as 0.95 ± 0.19 in assay [1] (setting [4]), 1.07 ± 0.13 in assay [1] (agonist: LPS 0.1 ug/mL) and 1.04 ± 0.092 in assay [1] (agonist: MPLA […]). Besides, the figures for the IRF reporter in assay [2] (agonist: 3'3'-cGAMP 10 ug/mL), in assay [2] (agonist: LPS 0.1 ug/mL) and in assay [2] (agonist: MPLA […]) were 0.943 ± 0.062, 0.991 ± 0.23 and 1.1 ± 0.2, respectively. The viability score in assay [3] was 0.995 (active).
Regarding `CC1=NN(C(=O)c2cccnc2)C(O)(c2ccccc2)C1` (configuration not stated), the values for the NF-kB reporter in assay [1] (setting [4]), in assay [1] (agonist: LPS 0.1 ug/mL) and in assay [1] (agonist: MPLA […]) were 0.893 ± 0.071, 0.969 ± 0.1 and 0.949 ± 0.041, respectively. Also, the IRF reporter in assay [2] (agonist: 3'3'-cGAMP 10 ug/mL) is 0.951 ± 0.09; in assay [2] (agonist: LPS 0.1 ug/mL), 1.05 ± 0.13; in assay [2] (agonist: MPLA […]), 1.1 ± 0.2. Further, the viability score in assay [3] was 0.994 (active).
Turning to `Cn1c(=O)[nH]c(=O)c2c1nc(N1CCCCC1)n2CCC#N`, the NF-kB reporter in assay [1] (setting [4]) came to 1.1 ± 0.07; in assay [1] (agonist: LPS 0.1 ug/mL) it was 1.09 ± 0.07; in assay [1] (agonist: MPLA […]), 0.952 ± 0.071. Further, the values for the IRF reporter in assay [2] (agonist: 3'3'-cGAMP 10 ug/mL), in assay [2] (agonist: LPS 0.1 ug/mL) and in assay [2] (agonist: MPLA […]) were 0.945 ± 0.033, 1.33 ± 0.093 and 1.1 ± 0.16, respectively. In assay [3], the viability score was 1 (active).
`CC(C)(C)C(=O)NCc1cccnc1-c1cccnc1`: the NF-kB reporter in assay [1] (setting [4]) was 0.968 ± 0.052; in assay [1] (agonist: LPS 0.1 ug/mL), 1.02 ± 0.1; in assay [1] (agonist: MPLA […]) it was 0.892 ± 0.047. Moreover, the IRF reporter in assay [2] (agonist: 3'3'-cGAMP 10 ug/mL) came to 0.972 ± 0.052; in assay [2] (agonist: LPS 0.1 ug/mL), 0.982 ± 0.061; in assay [2] (agonist: MPLA […]), 0.97 ± 0.13. Further, the viability score in assay [3] is 1.01 (active).
For `Cc1cc(OC2CN(C(=O)Cc3c[nH]c4ccccc34)C2)cc(=O)n1C1CC1`, the NF-kB reporter in assay [1] (setting [4]) worked out at 1.1 ± 0.055; in assay [1] (agonist: LPS 0.1 ug/mL), 1.1 ± 0.091; in assay [1] (agonist: MPLA […]) it was 0.997 ± 0.11. The figures for the IRF reporter in assay [2] (agonist: 3'3'-cGAMP 10 ug/mL), in assay [2] (agonist: LPS 0.1 ug/mL) and in assay [2] (agonist: MPLA […]) were 1 ± 0.05, 1.2 ± 0.076 and 1.23 ± 0.12, respectively. Besides, in assay [3], the viability score is 0.983 (active).
With `COc1cc2nc(N3CCN(C(=O)C4CCCO4)CC3)nc(N)c2cc1OC.Cl.O.O` (configuration not stated), the NF-kB reporter worked out at 0.675 ± 0.12 in assay [1] (setting [4]), 0.937 ± 0.069 in assay [1] (agonist: LPS 0.1 ug/mL) and 0.863 ± 0.052 in assay [1] (agonist: MPLA […]). Moreover, the figures for the IRF reporter in assay [2] (agonist: 3'3'-cGAMP 10 ug/mL), in assay [2] (agonist: LPS 0.1 ug/mL) and in assay [2] (agonist: MPLA […]) were 0.963 ± 0.029, 1.09 ± 0.094 and 1.16 ± 0.2, respectively. In addition, the viability score in assay [3] is 0.996 (active).
`Oc1c(Br)cc(C=NNc2nc3ccccc3s2)c(O)c1Br`: the NF-kB reporter in assay [1] (setting [4]) came out at 0.957 ± 0.082; in assay [1] (agonist: LPS 0.1 ug/mL), 0.958 ± 0.098; in assay [1] (agonist: MPLA […]), 1.08 ± 0.1. Moreover, the results for the IRF reporter in assay [2] (agonist: 3'3'-cGAMP 10 ug/mL), in assay [2] (agonist: LPS 0.1 ug/mL) and in assay [2] (agonist: MPLA […]) were 0.642 ± 0.069, 1.35 ± 0.23 and 1.63 ± 0.44, respectively. For the same molecule, in assay [3], the viability score is 1.03 (active).
For `O=C1CNC(=O)N1CC(O)Cn1c2ccc(Br)cc2c2cc(Br)ccc21` (configuration not stated), the NF-kB reporter turned out to be 0.998 ± 0.091 in assay [1] (setting [4]), 0.791 ± 0.068 in assay [1] (agonist: LPS 0.1 ug/mL) and 0.908 ± 0.025 in assay [1] (agonist: MPLA […]). The figures for the IRF reporter in assay [2] (agonist: 3'3'-cGAMP 10 ug/mL), in assay [2] (agonist: LPS 0.1 ug/mL) and in assay [2] (agonist: MPLA […]) were 0.989 ± 0.22, 0.928 ± 0.044 and 0.698 ± 0.079, respectively. Further, the viability score in assay [3] was 0.926 (active).
